{"source": "PubChem BioAssay (NCATS)", "key": {"[1]": {"molecular_target": "Calcium and integrin-binding protein 1 (Homo sapiens) (UniProt Q99828)", "sequence (Q99828 whole entry, looked up)": "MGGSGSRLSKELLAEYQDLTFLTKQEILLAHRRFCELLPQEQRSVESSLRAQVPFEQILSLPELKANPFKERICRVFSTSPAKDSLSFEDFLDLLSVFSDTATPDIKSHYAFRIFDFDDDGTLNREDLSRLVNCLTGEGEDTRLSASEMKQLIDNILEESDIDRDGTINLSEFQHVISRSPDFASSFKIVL", "assay": "Primary qHTS for Identification of Calcium Integrin Binding Protein 1 (CIB1) Competitor (AID 1508620);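 further: GST tagged CIB1 binding a fluorescein labelled alphaIIb integrin peptide tracer; top concentration of the series differs between compounds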", "settings": "CIB1-GST / FITC-alphaIIb peptide fluorescence polarization; series mostly up to 57.7 µM", "how_it_was_run": "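CIB1-GST (1 uM final) and compound incubated 15 min at room temperature before adding FITC-alphaIIb peptide tracer (100 nM final). Competition for binding read by fluorescence polarization (ex 480, em 540) after another 15 min at room temperature.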"}, "[2]": {"assay": "Primary qHTS for small molecule stabilizers of the endoplasmic reticulum resident proteome: Secreted ER Calcium Modulated Protein (SERCaMP) assay (AID 1508630)", "settings": "SH-SY5Y GLuc-SERCaMP (Gaussia luciferase released on ER calcium loss) secretion, thapsigargin, luminescence; series mostly up to 38.4 µM", "how_it_was_run": "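GLuc-SERCaMP-expressing SH-SY5Y cells, pretreated 16 h with compound, are challenged with thapsigargin to empty ER calcium stores; after 4 h, coelenterazine is added directly to the medium and luminescence is imaged.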"}, "[3]": {"assay": "Primary qHTS for inhibitors of nuclear receptor binding SET domain protein 2 (NSD2) in an isogenic RCH-ACV NSD2 p.E1099K mutant (9B) (AID 1645876); further: nearly all actives have a fitted effect of over 70% in size; further: potency means the concentration at half of the fitted maximal effect", "settings": "RCH-ACV NSD2 E1099K (9B) viability, CellTiter-Glo, 72 h; series mostly up to 44.9 µM"}, "[4]": {"assay": "Primary qHTS for inhibitors of nuclear receptor binding SET domain protein 2 (NSD2) in an RCH-ACV wild type WT cells (2C) (AID 1645877); further: nearly all actives have a fitted effect of over 70% in size; further: potency means the concentration at half of the fitted maximal effect", "settings": "RCH-ACV NSD2 WT (2C) viability, CellTiter-Glo, 72 h; series mostly up to 44.9 µM"}, "[5]": {"molecular_target": "Catechol O-methyltransferase (Homo sapiens) (UniProt P21964)", "sequence (P21964 whole entry, looked up)": "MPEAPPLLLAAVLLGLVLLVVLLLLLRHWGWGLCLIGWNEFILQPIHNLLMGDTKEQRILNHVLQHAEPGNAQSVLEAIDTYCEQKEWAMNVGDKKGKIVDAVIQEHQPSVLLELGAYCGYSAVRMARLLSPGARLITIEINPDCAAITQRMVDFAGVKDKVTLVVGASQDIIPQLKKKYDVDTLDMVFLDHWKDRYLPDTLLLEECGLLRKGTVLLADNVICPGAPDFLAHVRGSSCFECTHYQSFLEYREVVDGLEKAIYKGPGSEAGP", "assay": "Confirmatory Screen for Target Class Profiling of Small Molecule Inhibitors of Methyltransferases (AID 1745852)", "settings": "MTase-Glo luminescence, SAH detection, recombinant enzyme; measured here: COMT max response; stronger effect = lower value"}, "[6]": {"molecular_target": "Cytochrome P450 2D6 (Homo sapiens) (UniProt P10635)", "sequence (P10635 whole entry, looked up)": "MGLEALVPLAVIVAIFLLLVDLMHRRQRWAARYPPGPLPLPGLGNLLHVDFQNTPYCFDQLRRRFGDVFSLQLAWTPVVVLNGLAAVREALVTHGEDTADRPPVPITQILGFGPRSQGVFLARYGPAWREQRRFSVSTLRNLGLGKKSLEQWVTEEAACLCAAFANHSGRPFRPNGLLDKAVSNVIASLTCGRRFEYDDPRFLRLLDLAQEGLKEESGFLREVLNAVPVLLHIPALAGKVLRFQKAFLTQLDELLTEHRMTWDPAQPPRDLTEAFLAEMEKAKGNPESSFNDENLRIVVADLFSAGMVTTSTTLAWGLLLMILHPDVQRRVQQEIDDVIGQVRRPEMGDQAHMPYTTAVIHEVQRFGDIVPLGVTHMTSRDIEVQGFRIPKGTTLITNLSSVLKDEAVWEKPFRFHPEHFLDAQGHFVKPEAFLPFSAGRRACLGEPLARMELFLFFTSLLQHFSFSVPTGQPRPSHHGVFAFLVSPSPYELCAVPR", "assay": "Cytochrome P450 family 2 subfamily D member 6 (CYP2D6) small molecule antagonists: luciferase biochemical (cell-free) qHTS assay (AID 1645840; active means well fitted curve in the direction sought with a large enough effect in the repeat runs; an effect the other way counts as inactive or inconclusive; further: nearly all actives have a fitted effect of over 55% in size; further: potency means the concentration at half of the fitted maximal effect)", "settings": "P450-Glo CYP2D6 enzyme, luciferin luminescence, 1 h; series mostly up to 57.4 µM", "how_it_was_run": "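P450-Glo luminescent screen: recombinant CYP2D6 enzyme–proluciferin substrate mix preincubated with compound 10 min at room temperature, then NADPH regeneration added for 1 h at room temperature. Detection reagent added for 20 min; luciferin light read as relative luminescence units.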"}, "[7]": {"molecular_target": "Cytochrome P450 2C9 (Homo sapiens) (UniProt P11712)", "sequence (P11712 whole entry, looked up)": "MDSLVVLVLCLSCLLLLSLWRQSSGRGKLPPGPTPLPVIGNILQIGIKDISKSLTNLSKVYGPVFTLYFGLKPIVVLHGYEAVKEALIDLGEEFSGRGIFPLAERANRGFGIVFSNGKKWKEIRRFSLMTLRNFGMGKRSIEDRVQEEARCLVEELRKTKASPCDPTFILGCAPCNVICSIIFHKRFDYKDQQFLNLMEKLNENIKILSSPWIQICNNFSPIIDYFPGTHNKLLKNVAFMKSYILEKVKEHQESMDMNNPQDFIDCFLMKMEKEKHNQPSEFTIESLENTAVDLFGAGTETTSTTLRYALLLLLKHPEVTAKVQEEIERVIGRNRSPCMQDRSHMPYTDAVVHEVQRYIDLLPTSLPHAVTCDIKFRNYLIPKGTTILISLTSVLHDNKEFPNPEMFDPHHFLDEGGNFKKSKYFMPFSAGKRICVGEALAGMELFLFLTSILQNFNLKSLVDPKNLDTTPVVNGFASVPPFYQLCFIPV", "assay": "Cytochrome P450 family 2 subfamily C member 9 (CYP2C9) small molecule antagonists: luciferase biochemical (cell-free) qHTS assay (AID 1645842; active means well fitted curve in the direction sought with a large enough effect in the repeat runs; an effect the other way counts as inactive or inconclusive; further: potency means the concentration at half of the fitted maximal effect; nearly all actives have a fitted effect of over 55% in size)", "settings": "P450-Glo CYP2C9 enzyme assay, luciferin luminescence; series mostly up to 57.4 µM", "how_it_was_run": "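Luminescence, after 20 min with luciferin detection reagent, reflected CYP2C9 turnover during a 1 h NADPH-driven reaction at 37C. Enzyme-substrate mix contained 0.4% bovine serum albumin and was preincubated with compound 10 min at room temperature.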"}}, "note": "Several values for one entry are separate records, joined by “and”; a condition that tells them apart may be missing. Identical values can stand only once. Inconclusive results are not listed. Where a call stands in place of a potency, no number is given. Activity calls are given as the source filed them. Unless noted, the call rests on the fitted dose curve; in most records, active means well fitted curve in the direction sought with a large enough effect; inconclusive means small, poorly fitted or top-dose-only effect, or another doubt; inactive means no such curve, though single readings can be large; an effect the other way counts as inactive or inconclusive.", "data": [{"compound": "CCN1CCN(Cc2ccc(-c3cc4c(N[C@H](C)c5ccccc5)ncnc4[nH]3)cc2)CC1", "values": [{"measurement": "outcome", "setting": "[1]", "result": "inactive"}, {"measurement": "Potency", "setting": "[2]", "result": "inactive"}, {"measurement": "Potency", "setting": "[3]", "result": "9.34 µM (active)"}, {"measurement": "Potency", "setting": "[4]", "result": "7.42 µM (active)"}]}, {"compound": "NC(=O)Nc1cc(-c2cccc(F)c2)sc1C(=O)N[C@H]1CCCNC1", "values": [{"measurement": "outcome", "setting": "[1]", "result": "inactive"}, {"measurement": "Potency", "setting": "[2]", "result": "inactive"}, {"measurement": "Potency", "setting": "[3]", "result": "81.7 nM (active) and 74.2 nM (active)"}, {"measurement": "Potency", "setting": "[4]", "result": "81.7 nM (active) and 74.2 nM (active)"}]}, {"compound": "CC(=O)OCCN1C(=O)c2c(C)nc3ccc(S(=O)(=O)N4CCOCC4)cc3c2C1=O", "values": [{"measurement": "outcome", "setting": "[1]", "result": "inactive"}, {"measurement": "Potency", "setting": "[2]", "result": "inactive"}, {"measurement": "Potency", "setting": "[3]", "result": "inactive"}, {"measurement": "Potency", "setting": "[4]", "result": "inactive"}]}, {"compound": "Cc1cn2c(-c3cn[nH]c3)cnc2c(Nc2ccc(C(=O)N3CCNCC3)cc2F)n1", "values": [{"measurement": "outcome", "setting": "[1]", "result": "inactive"}, {"measurement": "Potency", "setting": "[2]", "result": "inactive"}, {"measurement": "Potency", "setting": "[3]", "result": "9.16 µM (active)"}, {"measurement": "Potency", "setting": "[4]", "result": "12.9 µM (active)"}]}, {"compound": "Cc1nc(Nc2n[nH]c3c2CN(C(=O)N[C@H](CN(C)C)c2ccccc2)C3(C)C)c2sccc2n1", "values": [{"measurement": "outcome", "setting": "[1]", "result": "inactive"}, {"measurement": "Potency", "setting": "[2]", "result": "inactive"}, {"measurement": "Potency", "setting": "[3]", "result": "10.3 nM (active) and 11.8 nM (active)"}, {"measurement": "Potency", "setting": "[4]", "result": "16.3 nM (active) and 11.8 nM (active)"}, {"measurement": "activity", "setting": "[5]", "result": -6.29, "unit": "%"}]}, {"compound": "COc1cc(C)c(Sc2cnc(NC(=O)c3ccc(CNC(C)C(C)C)cc3)s2)cc1C(=O)N1CCN(C(C)=O)CC1", "note": "(stereo not drawn)", "values": [{"measurement": "Potency", "setting": "[2]", "result": "inactive"}, {"measurement": "Potency", "setting": "[6]", "result": "21.3 µM (active)"}, {"measurement": "Potency", "setting": "[7]", "result": "536 nM (active)"}, {"measurement": "Potency", "setting": "[3]", "result": "8.33 µM (active) and 7.28 µM (active)"}, {"measurement": "Potency", "setting": "[4]", "result": "8.33 µM (active) and 5.78 µM (active)"}]}, {"compound": "Cc1ccc(NC(=O)C2(c3ccc4c(c3)OC(F)(F)O4)CC2)nc1-c1cccc(C(=O)O)c1", "values": [{"measurement": "outcome", "setting": "[1]", "result": "inactive"}, {"measurement": "Potency", "setting": "[6]", "result": "inactive"}, {"measurement": "Potency", "setting": "[3]", "result": "inactive"}, {"measurement": "Potency", "setting": "[4]", "result": "inactive"}]}, {"compound": "O=C(NCCS(=O)(=O)c1ccc(C(F)(F)F)cn1)c1ccc(Cl)cc1", "values": [{"measurement": "outcome", "setting": "[1]", "result": "inactive"}, {"measurement": "Potency", "setting": "[3]", "result": "inactive"}, {"measurement": "Potency", "setting": "[4]", "result": "inactive"}]}, {"compound": "CCCCN1CCC(CNC(=O)c2c3n(c4ccccc24)CCCO3)CC1", "values": [{"measurement": "Potency", "setting": "[2]", "result": "inactive"}]}, {"compound": "COc1ccc(OC)c(-c2nnc3ccc(-c4ccc(OC)c(O[C@@H]5CCOC5)c4)nn23)c1", "values": [{"measurement": "outcome", "setting": "[1]", "result": "inactive"}, {"measurement": "Potency", "setting": "[3]", "result": "3.72 µM (active)"}, {"measurement": "Potency", "setting": "[4]", "result": "2.95 µM (active)"}]}, {"compound": "COc1cc2nccc(Oc3ccc(NC(=O)C4(C(=O)Nc5ccc(F)cc5)CC4)cc3)c2cc1OC", "values": [{"measurement": "Potency", "setting": "[2]", "result": "inactive"}, {"measurement": "Potency", "setting": "[6]", "result": "inactive"}, {"measurement": "Potency", "setting": "[7]", "result": "2680 nM (active)"}, {"measurement": "Potency", "setting": "[3]", "result": "3.65 µM (active) and 5.25 µM (active)"}, {"measurement": "Potency", "setting": "[4]", "result": "4.09 µM (active) and 4.68 µM (active)"}]}, {"compound": "Cc1cccc(C=NNc2cc(N3CCOCC3)nc(OCCc3ccccn3)n2)c1", "values": [{"measurement": "Potency", "setting": "[2]", "result": "inactive"}]}, {"compound": "Cc1ccc(S(=O)(=O)Nc2cc(Cl)ccc2C(=O)Nc2nc(-c3ccccc3)cs2)cc1", "values": [{"measurement": "outcome", "setting": "[1]", "result": "inactive"}, {"measurement": "Potency", "setting": "[3]", "result": "inactive"}, {"measurement": "Potency", "setting": "[4]", "result": "inactive"}]}, {"compound": "CCCCCN(CCC12CC3CC(CC(C3)C1)C2)C(=O)NCCCc1ccncc1", "values": [{"measurement": "outcome", "setting": "[1]", "result": "inactive"}, {"measurement": "Potency", "setting": "[4]", "result": "16.3 µM (active)"}]}, {"compound": "Cn1cc(-c2[nH]c3cc(NC(=O)[C@H](N)C4CCCCC4)cc4c3c2C=NNC4=O)cn1", "values": [{"measurement": "Potency", "setting": "[2]", "result": "inactive"}, {"measurement": "Potency", "setting": "[6]", "result": "inactive"}, {"measurement": "Potency", "setting": "[7]", "result": "9520 nM (active)"}, {"measurement": "Potency", "setting": "[3]", "result": "578 nM (active) and 833 nM (active)"}, {"measurement": "Potency", "setting": "[4]", "result": "728 nM (active) and 742 nM (active)"}]}, {"compound": "Nc1nc(Nc2ccc(S(N)(=O)=O)cc2)nn1C(=O)c1c(F)cccc1F", "values": [{"measurement": "Potency", "setting": "[2]", "result": "inactive"}, {"measurement": "Potency", "setting": "[6]", "result": "inactive"}, {"measurement": "Potency", "setting": "[7]", "result": "120 nM (active)"}, {"measurement": "Potency", "setting": "[3]", "result": "1.63 µM (active) and 2.35 µM (active)"}, {"measurement": "Potency", "setting": "[4]", "result": "1.63 µM (active) and 1.86 µM (active)"}]}, {"compound": "CCCCOc1c(C(=O)c2c(F)cc(C)cc2F)cnc2n[nH]cc12", "values": [{"measurement": "outcome", "setting": "[1]", "result": "inactive"}, {"measurement": "Potency", "setting": "[6]", "result": "inactive"}, {"measurement": "Potency", "setting": "[3]", "result": "0.817 µM (active)"}, {"measurement": "Potency", "setting": "[4]", "result": "578 nM (active) and 235 nM (active)"}]}, {"compound": "CN(C)c1nc(Cc2ccc(NC(=O)c3ccc4ccccc4c3)cc2)nc(Cl)c1CC(=O)O", "values": [{"measurement": "outcome", "setting": "[1]", "result": "inactive"}, {"measurement": "Potency", "setting": "[6]", "result": "inactive"}, {"measurement": "Potency", "setting": "[3]", "result": "inactive"}, {"measurement": "Potency", "setting": "[4]", "result": "inactive"}]}, {"compound": "O=C(Nc1ncc(-c2cc(C(F)F)nn2-c2c(Cl)cccc2Cl)s1)C1CC1", "values": [{"measurement": "Potency", "setting": "[2]", "result": "inactive"}, {"measurement": "Potency", "setting": "[6]", "result": "10.7 µM (active)"}, {"measurement": "Potency", "setting": "[7]", "result": "6740 nM (active)"}, {"measurement": "Potency", "setting": "[3]", "result": "0.934 µM (active)"}, {"measurement": "Potency", "setting": "[4]", "result": "0.417 µM (active)"}]}, {"compound": "Nc1ccn([C@@H]2O[C@H](CO)[C@H](O)C2(F)F)c(=O)n1", "values": [{"measurement": "Potency", "setting": "[2]", "result": "inactive"}]}, {"compound": "CN(C1CCc2c(c3ccccc3n2CC(=O)O)C1)S(=O)(=O)c1ccc(F)cc1", "note": "(stereo not drawn)", "values": [{"measurement": "outcome", "setting": "[1]", "result": "inactive"}, {"measurement": "Potency", "setting": "[6]", "result": "inactive"}, {"measurement": "Potency", "setting": "[7]", "result": "19 µM (active) and 13.5 µM (active)"}, {"measurement": "Potency", "setting": "[3]", "result": "inactive"}, {"measurement": "Potency", "setting": "[4]", "result": "inactive"}]}, {"compound": "Cn1cncc1[C@@](N)(c1ccc(Cl)cc1)c1ccc2c(c1)c(-c1cccc(Cl)c1)cc(=O)n2C", "values": [{"measurement": "Potency", "setting": "[2]", "result": "inactive"}, {"measurement": "Potency", "setting": "[6]", "result": "16.9 µM (active)"}, {"measurement": "Potency", "setting": "[7]", "result": "169 nM (active)"}, {"measurement": "Potency", "setting": "[3]", "result": "inactive"}, {"measurement": "Potency", "setting": "[4]", "result": "inactive"}]}, {"compound": "COC(=O)[C@]12CCC(C)(C)C[C@@H]1[C@@H]1C(=O)C=C3[C@@]4(C)C=C(C#N)C(=O)C(C)(C)[C@@H]4CC[C@@]3(C)[C@]1(C)CC2", "values": [{"measurement": "Potency", "setting": "[2]", "result": "inactive"}]}]}
